Results on 34 molecules are retold here after ChEMBL document CHEMBL1961873, “Compounds: GSK PKIS; Assays: Nanosyn kinase panel” (2012).

Structures are written as SMILES.

Fibroblast growth factor receptor 2 (Homo sapiens), sequence (P21802 22-821 limits assumed): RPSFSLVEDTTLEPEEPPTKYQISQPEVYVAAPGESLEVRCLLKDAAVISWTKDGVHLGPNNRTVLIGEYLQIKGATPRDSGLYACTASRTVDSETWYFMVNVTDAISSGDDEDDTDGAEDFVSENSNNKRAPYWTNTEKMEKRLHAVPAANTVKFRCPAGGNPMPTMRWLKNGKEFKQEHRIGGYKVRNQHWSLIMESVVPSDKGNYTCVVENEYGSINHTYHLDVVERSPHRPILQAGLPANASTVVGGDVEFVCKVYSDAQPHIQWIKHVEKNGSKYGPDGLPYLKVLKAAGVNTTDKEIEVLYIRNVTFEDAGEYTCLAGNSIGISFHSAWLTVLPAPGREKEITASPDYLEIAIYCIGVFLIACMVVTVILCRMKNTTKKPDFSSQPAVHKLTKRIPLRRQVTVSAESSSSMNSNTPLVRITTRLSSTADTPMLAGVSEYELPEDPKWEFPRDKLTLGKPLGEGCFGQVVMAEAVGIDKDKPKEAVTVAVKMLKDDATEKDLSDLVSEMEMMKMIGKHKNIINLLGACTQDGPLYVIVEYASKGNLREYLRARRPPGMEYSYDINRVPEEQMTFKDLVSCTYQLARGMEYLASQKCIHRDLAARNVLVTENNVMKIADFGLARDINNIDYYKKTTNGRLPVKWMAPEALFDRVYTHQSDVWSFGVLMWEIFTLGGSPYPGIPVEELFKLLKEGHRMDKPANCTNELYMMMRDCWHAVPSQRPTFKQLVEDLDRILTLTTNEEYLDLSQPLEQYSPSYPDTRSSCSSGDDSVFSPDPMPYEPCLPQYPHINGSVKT

The target of the first assay is Fibroblast growth factor receptor 1 (Homo sapiens) (UniProt P11362). Particulars: at 1 µM.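 Also: values are the mean percent inhibition of FGFR1 across replicate measurements.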
Fibroblast growth factor receptor 1 (Homo sapiens), sequence (P11362 22-822 limits assumed): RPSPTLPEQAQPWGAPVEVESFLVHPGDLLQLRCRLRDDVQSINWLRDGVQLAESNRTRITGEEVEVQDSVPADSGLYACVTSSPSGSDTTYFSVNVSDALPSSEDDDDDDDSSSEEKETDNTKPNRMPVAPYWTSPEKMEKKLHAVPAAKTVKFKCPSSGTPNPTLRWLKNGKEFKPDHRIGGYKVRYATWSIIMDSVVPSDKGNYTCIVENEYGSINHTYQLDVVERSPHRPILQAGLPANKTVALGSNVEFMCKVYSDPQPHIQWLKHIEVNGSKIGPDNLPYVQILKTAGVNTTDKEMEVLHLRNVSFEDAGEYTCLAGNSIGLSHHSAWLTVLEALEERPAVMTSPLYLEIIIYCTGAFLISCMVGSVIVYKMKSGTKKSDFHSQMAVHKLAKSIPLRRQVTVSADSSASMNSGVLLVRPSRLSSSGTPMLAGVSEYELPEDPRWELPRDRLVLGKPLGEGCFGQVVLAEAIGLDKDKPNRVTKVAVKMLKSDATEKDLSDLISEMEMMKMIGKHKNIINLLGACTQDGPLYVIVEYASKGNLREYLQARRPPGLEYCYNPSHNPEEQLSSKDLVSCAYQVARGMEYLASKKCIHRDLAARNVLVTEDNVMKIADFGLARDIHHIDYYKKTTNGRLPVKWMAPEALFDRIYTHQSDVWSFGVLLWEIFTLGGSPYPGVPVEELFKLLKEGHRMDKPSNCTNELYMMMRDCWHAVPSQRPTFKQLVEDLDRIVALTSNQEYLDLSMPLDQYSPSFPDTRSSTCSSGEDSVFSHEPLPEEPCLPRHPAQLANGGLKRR
In the case of `O=C(O[C@H]1CN[C@H](C#Cc2cc3ncnc(Nc4ccc(Cc5ccccc5)cc4)c3s2)C1)N1CCOCC1`, the inhibition stood at 2.47%. As to `CCn1c(-c2nonc2N)nc2ccccc21`, the inhibition stood at 2.29%. `COc1ccc2[nH]c3c4[nH]c5ccc(OC)cc5c4c4c(c3c2c1)C(=O)NC4=O`: the inhibition turned out to be 3.2%. Still for that read-out and setting: as for `CCn1cc(-c2ccnc3[nH]ccc23)c(-c2cccc(NC(=O)Nc3ccc(OCc4ccccc4)cc3)c2)n1`, the figure is -2.55%; as for `Fc1ccc(-c2nn3ncccc3c2-c2ccnc(Nc3ccc4c(c3)OCCO4)n2)cc1`, 15.9%; as for `CCN1CCC(CC(=O)Nc2n[nH]c3nnc(-c4cccc(F)c4F)cc23)CC1`, 0.41%. On the same count and under the same terms, then `CC(C)COC(=O)c1ccc2c(c1)/C(=C/Nc1ccc(S(N)(=O)=O)cc1)C(=O)N2`, with 4.86%; and `COC(=O)Nc1nc2ccc(S(=O)(=O)c3ccc(NC(=O)Nc4cc(C(F)(F)F)ccc4F)cc3)cc2[nH]1`, with 2.11%; and `CCOc1ccc2c(-c3ccnc(Nc4cccc(C(F)(F)F)c4)n3)cnn2n1`, with 7.08%. The same measure, in the same setting: then `COc1cccc(-n2ncc3c(N/N=C/c4ccc(F)cc4)ncnc32)c1`, with -0.23%.

On to `COc1cc(Nc2nccc(Nc3ccc4c(C)n[nH]c4c3)n2)cc(OC)c1OC`, for which the inhibition is 24.8%. With `CC1=C(C(=O)Nc2cc(Cl)c3[nH]ncc3c2)C(c2ccc(C(F)(F)F)cc2)CC(=O)N1` (stereo unspecified), the inhibition is 2.9%. As for `CCn1c(-c2nonc2N)nc2c(C#CC(C)(C)O)ncc(OC3CCNCC3)c21`, the inhibition was -4.66%. On the same count and under the same terms, then `CNC(=O)c1cccc(C#Cc2cncnc2Nc2ccc(OCc3cccc(F)c3)c(Cl)c2)c1`, with 0.26%; and `COc1cc(/C=N/Nc2ncnc3[nH]ncc23)ccc1O`, with 7.94%; and `COc1cc2ncn(-c3cc(OCc4ccccc4C(F)(F)F)c(C(=O)N(C)C)s3)c2cc1OC`, with 10.3%. As for `NS(=O)(=O)c1ccc(Nc2ncc(-c3ccccc3)o2)cc1`, the inhibition stood at 8.69%.

A further assay addresses Fibroblast growth factor receptor 2 (Homo sapiens) (UniProt P21802). Particulars: at 0.1 µM.
Regarding `CCCN(CCS(C)(=O)=O)Cc1ccc(-c2ccc3ncnc(Nc4ccc(OCc5cccc(F)c5)c(Cl)c4)c3c2)o1`, the inhibition was -0.3%.

In the case of `Cc1ccc2c(-c3ccnc(Nc4ccccc4)n3)c(-c3ccc(F)cc3)nn2n1`, the inhibition was 7.81%.

Regarding `Fc1ccc(-c2cc(-c3c[nH]nc3-c3ccccn3)ccn2)cc1`, the inhibition worked out at 5.36%. Regarding `FC(F)(F)c1cccc(-c2nn3ncccc3c2-c2ccnc(Nc3ccc4c(c3)OCCO4)n2)c1`, the inhibition was 1.92%. On the same count and under the same terms, as for `N#Cc1c(NC(=O)CN2CCOCC2)sc2c1CCCC2`, the figure is 3.03%; as for `c1ccc(COc2ccc(Nc3ncnc4ccc(-c5ccco5)cc34)cc2)cc1`, 1.65%. Same read-out and setting: as for `Fc1ccc(-c2nn3ccccc3c2-c2ccncc2)cc1`, the figure is -0.01%; as for `Cc1cccc(Nc2ncc(-c3ccccc3)o2)c1`, 6.15%; as for `COc1cc2c(cc1Nc1nc(Nc3ccsc3C(N)=O)c3cc[nH]c3n1)N(C(=O)CN(C)C)CCC2(C)C`, 5.74%.

As for `c1cc(-c2cnn3nc(N4CCOCC4)ccc23)nc(NC2CC2)n1`, the inhibition was determined as 4.74%. As for `CC(=O)NCc1cccc(C#Cc2cncnc2Nc2ccc(OCc3cccc(F)c3)c(Cl)c2)c1`, the inhibition was -2.84%.

As to `CC(=O)Nc1cccc(C#Cc2cncnc2Nc2ccc(OCc3cccc(F)c3)c(Cl)c2)c1`, the inhibition was 2.27%. For `Nc1nc(-c2cccc(Cl)c2)c(-c2ccc3ncccc3n2)s1`, the inhibition was 5.51%.

Consider `COc1ccc(-c2oc3ncnc(N)c3c2-c2ccc(NC(=O)Nc3cc(C(F)(F)F)ccc3F)cc2)cc1`, for which the inhibition was found to be 31.2%. On the same count and under the same terms, then `CC(C)(CO)CNC(=O)c1ccc2c(c1)/C(=N/Nc1ccc(S(N)(=O)=O)cc1)C(=O)N2`, with 0.16%; and `CCNC(=O)O[C@H]1CN[C@H](C#Cc2cc3ncnc(Nc4ccc(OCc5cccc(F)c5)c(Cl)c4)c3s2)C1`, with 2.71%.

Consider `O=C(O[C@H]1CN[C@H](C#Cc2cc3ncnc(Nc4ccc(Cc5ccccc5)cc4)c3s2)C1)N1CCOCC1`, for which the inhibition is 2.52%. For `CCn1c(-c2nonc2N)nc2ccccc21`, the inhibition came to 0.75%. Regarding `COc1ccc2[nH]c3c4[nH]c5ccc(OC)cc5c4c4c(c3c2c1)C(=O)NC4=O`, the inhibition worked out at 4.75%. As to `CCn1cc(-c2ccnc3[nH]ccc23)c(-c2cccc(NC(=O)Nc3ccc(OCc4ccccc4)cc3)c2)n1`, the inhibition was -0.49%. In the case of `Fc1ccc(-c2nn3ncccc3c2-c2ccnc(Nc3ccc4c(c3)OCCO4)n2)cc1`, the inhibition was found to be 5.02%. Turning to `CCN1CCC(CC(=O)Nc2n[nH]c3nnc(-c4cccc(F)c4F)cc23)CC1`, the inhibition worked out at 0.64%. Turning to `CC(C)COC(=O)c1ccc2c(c1)/C(=C/Nc1ccc(S(N)(=O)=O)cc1)C(=O)N2`, the inhibition was -0.6%. Same read-out and setting: then `COC(=O)Nc1nc2ccc(S(=O)(=O)c3ccc(NC(=O)Nc4cc(C(F)(F)F)ccc4F)cc3)cc2[nH]1`, with 2.63%; and `CCOc1ccc2c(-c3ccnc(Nc4cccc(C(F)(F)F)c4)n3)cnn2n1`, with 3.04%; and `COc1cccc(-n2ncc3c(N/N=C/c4ccc(F)cc4)ncnc32)c1`, with 6.26%. Take `COc1cc(Nc2nccc(Nc3ccc4c(C)n[nH]c4c3)n2)cc(OC)c1OC`: the inhibition is 7.33%. The same measure, in the same setting: then `CC1=C(C(=O)Nc2cc(Cl)c3[nH]ncc3c2)C(c2ccc(C(F)(F)F)cc2)CC(=O)N1` (stereo unspecified), with 3.38%. The same measure, in the same setting: as for `CCn1c(-c2nonc2N)nc2c(C#CC(C)(C)O)ncc(OC3CCNCC3)c21`, the figure is 9.23%; as for `CNC(=O)c1cccc(C#Cc2cncnc2Nc2ccc(OCc3cccc(F)c3)c(Cl)c2)c1`, 0.94%. Regarding `COc1ccc(-c2cc3c(N)ncnc3o2)cc1`, the inhibition is -1.74%.

Regarding `COc1cc(/C=N/Nc2ncnc3[nH]ncc23)ccc1O`, the inhibition was found to be 4.76%. Consider `COc1cc2ncn(-c3cc(OCc4ccccc4C(F)(F)F)c(C(=O)N(C)C)s3)c2cc1OC`, for which the inhibition was found to be 2.76%. Turning to `NS(=O)(=O)c1ccc(Nc2ncc(-c3ccccc3)o2)cc1`, the inhibition amounted to 7.74%.

As a reminder, the inhibition is the drop in the measured response relative to a control, in per cent.
